CSC inhib: cancer stem cell inhibition; cancer stem cell-like cells viability, luminescence; inhibition, % at 7.5 µM; 300,000 compounds, 1.1% hits; AID 2717; in the data active = inhibition above about 75%; tested in HMLE shEcad cells
PP1 inh: blocks human PP1-alpha phosphatase, a PP5 counter-screen | P62136 | purified PP1alpha, OMFP fluorescence | inhibition, % at 6.7 µM | 320,000 compounds, 0.9% hits;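 active = inhibition above the mean inhibition of all tested compounds plus 3 SD, computed separately for each screening campaign, cut at about 15% in these data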
ALR H2O2 inh: human ALR oxidase inhibition via reduced H2O2 | purified ALR, DTT oxidation, H2O2 HRP-luminol luminescence | 290,000 compounds, 3.8% hits | AID 485317 | inhibition, % (test concentration not listed);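 active = mean replicate inhibition above about 79%, with every replicate also reaching it, limit read from the data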
PP5 inh: PP5 (human) phosphatase inhibition; 320,000 compounds, 0.18% hits; AID 1987; inhibition, % at 6.7 µM; P53041; purified PP5c, OMFP substrate fluorescence;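 active = inhibition above the campaign's mean inhibition across all tested compounds plus 3 SD, cut at about 9.5% in these data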;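 note: 0% = DMSO only and 100% = 100 µM cantharidin control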
Target sequence (P53041 whole entry, looked up): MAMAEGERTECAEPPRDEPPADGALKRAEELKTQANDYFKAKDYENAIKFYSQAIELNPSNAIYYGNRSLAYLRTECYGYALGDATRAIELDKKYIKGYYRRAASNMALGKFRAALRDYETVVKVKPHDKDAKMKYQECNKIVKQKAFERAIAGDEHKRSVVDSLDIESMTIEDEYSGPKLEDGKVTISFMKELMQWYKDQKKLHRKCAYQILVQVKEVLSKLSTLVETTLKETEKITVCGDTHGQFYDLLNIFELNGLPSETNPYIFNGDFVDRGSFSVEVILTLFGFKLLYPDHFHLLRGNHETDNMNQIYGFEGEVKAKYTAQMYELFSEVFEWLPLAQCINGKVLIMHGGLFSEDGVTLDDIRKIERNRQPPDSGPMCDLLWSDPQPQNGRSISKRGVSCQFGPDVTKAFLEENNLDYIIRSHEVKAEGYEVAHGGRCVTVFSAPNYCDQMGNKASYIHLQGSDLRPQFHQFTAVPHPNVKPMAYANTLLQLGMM
Calb FLC: affects C. albicans growth with fluconazole; C. albicans CaCi-2 (fluconazole-resistant clinical isolate) + fluconazole, Alamar Blue growth, 48 h; growth inhibition, % (concentration not given with the values); 300,000 compounds, 0.57% hits;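 active = growth inhibition above about 58% in most replicates, limit read from the data, passing the limit was not always enough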;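 note: all wells also contain fluconazole at 8 µg/ml as a sub-toxic cotreatment; 0% = median of DMSO wells and 100% = median of geldanamycin control wells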
* marks the source's active call; other numbers are inactive results; ? = inconclusive; . = no result shown. This is a sample that favours compounds with a hit; in the whole collection about 5.4% have one here.

SMILES | CSC inhib | PP1 inh | ALR H2O2 inh | PP5 inh | Calb FLC
COc1cc(/C=C/C(=O)OCC(=O)NC(=O)NC(C)C)ccc1O | 28 | 9 | 99* | 4 | -2
COc1cc(C2CC(c3ccccc3)=NN2c2ccccc2)ccc1OCC(=O)O (stereo not given) | 3 | 10 | 99* | 5 | -5
CC(=O)c1ccc(NC(=O)C2CCC(C)(C(=O)O)C2(C)C)cc1 (stereo not given) | -8 | -2 | 1 | -2 | -6
N#CC(=C1CCCC1)c1nc(-c2ccccc2)cs1 | 10 | -2 | -11 | 0 | -8
c1ccc2nc(-c3nc4ccccc4[nH]3)ccc2c1 | 76* | -2 | . | 0 | -13
COCCOC(=O)C1=C(C)OC(N)=C(C#N)C1c1ccc2c(c1)OCO2 (stereo not given) | 7 | -2 | 21 | 0 | -8
Cc1ccc(/C=N/NC(=O)c2ccc3ccccc3c2)s1 | 50 | 1 | 11 | 3 | -2
O=[N+]([O-])c1ccc(Cc2cncc(O)c2)cc1 | -2 | . | 11 | . | 7
Cc1cc(/C=C(\C#N)c2nnc(N3CCOCC3)n2-c2ccccc2)c(C)n1-c1ccccc1 | -5 | 0 | -2 | -1 | 9
CC(C)(C)NC(=O)CN(C(=O)CCN1CCCc2ccccc21)C(C)(C)C | . | -3 | 94* | 1 | -29
CCOC(=O)/C(=C\C=C1/Sc2cc(OCC)c(OCC)cc2N1CC)C(C)=O | 4 | -2 | 93* | 0 | -3
O=C(/C=C/c1ccc([N+](=O)[O-])cc1)/C=C/c1ccco1 | 76* | 12 | . | 0 | 2
CCN1CCCC1CNC(=O)c1ccc(Sc2ccccc2Cl)c([N+](=O)[O-])c1 (stereo not given) | 74 | 2 | -7 | 0 | -13
COc1cc(/C=N/NC(=O)c2ccc(CSc3nc4ccccc4[nH]3)cc2)ccc1O | -1 | -1 | 99* | 3 | 5
COc1ccc(S(=O)(=O)N(C)c2ccc(C(=O)NCCC(C)C)cc2)cc1 | 26 | 1 | 1 | 0 | 8
CC(C)(C)C1CCC2(CC1)SCC(=O)N2c1ccccc1 (stereo not given) | 0 | -1 | -6 | 3 | -1
CN1CCc2nc(SCC(=O)Nc3ccc(OC(F)(F)F)cc3)c(C#N)c(-c3cccs3)c2C1 | 0 | 11 | 99* | 6 | -3
CCOc1ccc(-c2csc(/C(C#N)=C\c3ccc(O)c([N+](=O)[O-])c3)n2)cc1 | 108* | 6 | -5 | 5 | -10
Cc1ccc(C(=O)Nc2nc3ccccc3c(=O)s2)cc1 | . | -4 | 2 | 3 | 87*
CC1=CC2=NC(=O)/C(=C\c3cccn3CCOc3cccc(C)c3)C(=N)N2O1 | 4 | 2 | 4 | 5 | 10
N/C(=N\O)c1cn(Cc2ccccc2Cl)c2ccccc12 | -8 | 0 | 99* | 0 | 34
COc1ccc(-n2cc(-c3ccccc3)nc2SC)cc1 | 0 | 3 | -10 | 3 | 1
Cc1cccc(N2CCN(C(=O)c3ccc4c(c3)c(C)c(C)n4C)CC2C)c1 (stereo not given) | 60 | 5 | -7 | 4 | 0
COc1ccc(/C=C(\C#N)c2nc3ccccc3[nH]2)cc1O | . | . | . | . | 57
O=C(CCS(=O)(=O)c1ccc(Cl)cc1)Nc1nc(-c2ccncc2)cs1 | 9 | 2 | 0 | -8 | 85*
SMILES | CSC inhib | PP1 inh | ALR H2O2 inh | PP5 inh | Calb FLC
CCn1c(SCc2nc(-c3ccc(Cl)cc3)no2)nnc1-c1ccco1 | . | 1 | -12 | -4 | -6
Nn1c(Cc2ccc(Br)cc2)n[nH]c1=S | -4 | 2 | -23 | 0 | 11
COc1ccc(-c2nc3n(n2)C(c2ccccc2)C2=C(CCCC2=O)N3)cc1OC (stereo not given) | -15 | -3 | 97* | 2 | -20
O=C1c2cccc3cccc(c23)C(=O)N1OS(=O)(=O)c1ccc(Cl)cc1 | -4 | -6 | 25 | 2 | -11
Oc1ccc(CCNc2ncnc3ccc(Cl)cc23)cc1 | 86* | -6 | ? | -1 | .
CC(C)C(=O)c1ccc(O)c(O)c1 | -15 | -1 | 99* | 4 | -7
Cc1c(Cc2ccccc2)c(=O)oc2cc(OCC(=O)N3CCC(C(=O)O)CC3)ccc12 | -9 | -2 | 93* | 2 | -1
CCN(CCCNC(=O)CC(C(=O)N1CCc2ccccc21)n1ccnc1)c1cccc(C)c1 (stereo not given) | -2 | 4 | 99* | 3 | 20
COc1cc(/C=N/Nc2nc(N3CCCC3)nc(N3CCCC3)n2)ccc1O | -4 | -3 | 99* | 1 | 0
COc1ccc(-c2nc(CS(=O)(=O)CC(=O)NCCc3ccc(C)cc3)c(C)o2)cc1 | 1 | -2 | -21 | 1 | 0
